Measurements reported in PMC10726135, “HNF4α isoforms regulate the circadian balance between carbohydrate and lipid metabolism in the liver”.
In all, about 18,000 sequences were measured (“log2 normalized intensity”: median about 0.39, highest 2% from about 6.6 on). Many of the other results were omitted from the sample, so the highest values are more common in it than they were.

Each sequence was assayed against T1, HNF4alpha2 (COS-7 nuclear extract) (Homo sapiens, UniProt P41235 1-474) (assay: protein-binding microarray; COS-7 nuclear extract on double-stranded Agilent 4x180k PBM; binding buffer, salt, pH and temperature not given in the material; high values mean tight binding). Conditions: chain copies: 2; label: 3' end of strand 1 on the slide; dsDNA, one strand shown.
T1 sequence: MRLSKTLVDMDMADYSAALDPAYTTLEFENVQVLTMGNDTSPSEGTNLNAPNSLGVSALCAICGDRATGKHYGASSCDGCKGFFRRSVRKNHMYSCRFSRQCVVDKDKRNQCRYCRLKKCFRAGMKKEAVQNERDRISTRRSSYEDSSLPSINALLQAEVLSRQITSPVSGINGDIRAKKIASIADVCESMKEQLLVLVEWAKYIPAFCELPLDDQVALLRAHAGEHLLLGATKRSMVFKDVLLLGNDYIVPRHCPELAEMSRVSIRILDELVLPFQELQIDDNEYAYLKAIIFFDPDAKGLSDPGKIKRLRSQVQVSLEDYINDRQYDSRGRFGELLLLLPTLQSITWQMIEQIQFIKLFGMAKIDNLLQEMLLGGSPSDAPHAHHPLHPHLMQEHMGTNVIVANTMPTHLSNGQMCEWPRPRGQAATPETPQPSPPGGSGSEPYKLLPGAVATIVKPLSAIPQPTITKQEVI
Procedure, shortened: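 Double-stranded oligonucleotides of ~60 nt, representing ~44,000 test sequences in quadruplicate, made up a custom Agilent SurePrint G3 4x180k array. Nuclear extracts from COS-7 cells transiently transfected by CaPO4 with a human HNF4α isoform expression vector were applied, and bound HNF4α was imaged at 2-µm resolution on an Agilent G2565CA scanner. Binding signal refers to the background-corrected, normalized gProcessedSignal output of Agilent software.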
“GATAAAGCAGGTTGTACCTTGACCCAAGAAGCCTAGGGAGATTAGAGTATCGGTCGA” gave a binding signal of 4.88 log2 normalized intensity.
In the case of “GCCTGTCAGGCCCAGAAACACTGAACCTTGGCCTAGGGAGATTAGAGTATCGGTCGA”, the binding signal is reported as 1.63 log2 normalized intensity.
Sequence “CATTGATAATTCAGTTTCATTGCACTTTGCGCCTAGGGAGATTAGAGTATCGGTCGA” has a binding signal of 4.01 log2 normalized intensity.
With “CTGGACTATGCCTTGAACTTTAAGGCACCTGCCTAGGGAGATTAGAGTATCGGTCGA” the binding signal was 1.07 log2 normalized intensity.
In the case of “GGCCTGATAGATTTTGCATTGCTCACATAGGCCTAGGGAGATTAGAGTATCGGTCGA”, the binding signal is reported as -0.988 log2 normalized intensity.
In the case of “ATCTTCCTCCCCCCTTGGCTACATGTTTGTGCCTAGGGAGATTAGAGTATCGGTCGA”, the binding signal is reported as 3.7 log2 normalized intensity.
In the case of “GAGTCTGTTGTCTAACATTTTTGACCTTCAGCCTAGGGAGATTAGAGTATCGGTCGA”, the binding signal is reported as 4.09 log2 normalized intensity.
Work on “TCAGAGCAGGTGAACGACTTGACAAAGGTCGCCTAGGGAGATTAGAGTATCGGTCGA” yielded a binding signal of 3.22 log2 normalized intensity.
In the case of “GGGCGAGAGAGTTCTATGGGATGACCTTTGGCCTAGGGAGATTAGAGTATCGGTCGA”, the binding signal is reported as 6.25 log2 normalized intensity.
“TCTAAGATTGGCCCTGATAATCAATCCAGCGCCTAGGGAGATTAGAGTATCGGTCGA” showed a binding signal of -0.941 log2 normalized intensity.
Sequence “CTTTGGTATGGACTGATATTCAAACAGGTCGCCTAGGGAGATTAGAGTATCGGTCGA” has a binding signal of 1.31 log2 normalized intensity.
“CCTCTTGCGTGTTATCTATGGAACATGGACGCCTAGGGAGATTAGAGTATCGGTCGA” gave a binding signal of 2.24 log2 normalized intensity.
With “GAGGCTCAGACCTGACCTTTGGATTCCCAGGCCTAGGGAGATTAGAGTATCGGTCGA” the binding signal was 6.53 log2 normalized intensity.
With “TTTAAAAACTTATCTTGTGACCTTTGACTCGCCTAGGGAGATTAGAGTATCGGTCGA” the binding signal was 8.33 log2 normalized intensity.
“GGTCAGCAATGTGGACTTTGTCCTGTGGGCGCCTAGGGAGATTAGAGTATCGGTCGA” was tested, and the binding signal was 7.77 log2 normalized intensity.
Work on “AATCCCCTTCAAGTCTGAGATGAAGAGGCCGCCTAGGGAGATTAGAGTATCGGTCGA” yielded a binding signal of 0.649 log2 normalized intensity.
“CTTTGACCCTGTTTTGTAAACTCCCTTTGAGCCTAGGGAGATTAGAGTATCGGTCGA” showed a binding signal of 1.78 log2 normalized intensity.
Sequence “TGCAGCCCTGCCACTCTTTTTTAGACTTTGGCCTAGGGAGATTAGAGTATCGGTCGA” has a binding signal of 3.72 log2 normalized intensity.
“CTTTGGACTTGAATTATCCTTATGGTCTCTGCCTAGGGAGATTAGAGTATCGGTCGA” was tested, and the binding signal was 0.855 log2 normalized intensity.
“AGAAAACACAGAGATCTGATCAAAGGTCATGCCTAGGGAGATTAGAGTATCGGTCGA” gave a binding signal of 5.9 log2 normalized intensity.
In the case of “CCCCATGATGATAGCAAACACGATTGGATGGCCTAGGGAGATTAGAGTATCGGTCGA”, the binding signal is reported as 0.412 log2 normalized intensity.
“GTTCCGCGGTCCGCAGCGCTGGTGGCTGCAGCCTAGGGAGATTAGAGTATCGGTCGA” gave a binding signal of -0.919 log2 normalized intensity.
For “GTCCGGCAGAGCTATGGAATTTTGGCCTTTGCCTAGGGAGATTAGAGTATCGGTCGA”, the binding signal was 3.22 log2 normalized intensity.
Work on “GTAGGGCCAATCTCTGGCATGTATTTATCAGCCTAGGGAGATTAGAGTATCGGTCGA” yielded a binding signal of 0.384 log2 normalized intensity.
“ACAGCCTTTTGAGTTTCTACCATAGACCCTGCCTAGGGAGATTAGAGTATCGGTCGA” showed a binding signal of 1.05 log2 normalized intensity.
For “TCATCTTCAAAGCCAGCAATGGCAGGTCCAGCCTAGGGAGATTAGAGTATCGGTCGA”, the binding signal was 1.41 log2 normalized intensity.
In the case of “TGGGGTATCAGGTGGTGATGGTGGGAGGGAGCCTAGGGAGATTAGAGTATCGGTCGA”, the binding signal is reported as 0.113 log2 normalized intensity.
“AGAATCATCTTTGAGCTGGATGACCTTTGTGCCTAGGGAGATTAGAGTATCGGTCGA” gave a binding signal of 7.46 log2 normalized intensity.
With “AGAGGACAGAAGAAGGAAAAGGCCTGACCTGCCTAGGGAGATTAGAGTATCGGTCGA” the binding signal was -0.388 log2 normalized intensity.
For “CACTGAGATAAAAATGGCCAAAGGTTGCCAGCCTAGGGAGATTAGAGTATCGGTCGA”, the binding signal was 2.09 log2 normalized intensity.
Work on “AGGTACAAACATACTTAGGATTTTTGTGCCGCCTAGGGAGATTAGAGTATCGGTCGA” yielded a binding signal of 0.442 log2 normalized intensity.
Sequence “TCCCTCTGCTCCCCTGGCCTCACCCTTGTCGCCTAGGGAGATTAGAGTATCGGTCGA” has a binding signal of 2.72 log2 normalized intensity.
“AGCAATTCAAATTCTTTGCCATGACCTTTGGCCTAGGGAGATTAGAGTATCGGTCGA” gave a binding signal of 5.51 log2 normalized intensity.
With “ACTCAGGATACCTAAGCCCCATGCTGATAAGCCTAGGGAGATTAGAGTATCGGTCGA” the binding signal was 1.32 log2 normalized intensity.
Work on “GTGACCTTTGCTCCAGTTCCCAATAAGTTGGCCTAGGGAGATTAGAGTATCGGTCGA” yielded a binding signal of 4.19 log2 normalized intensity.
For “CTACAGGGTATGAATTTAACCTTTGCTCTCGCCTAGGGAGATTAGAGTATCGGTCGA”, the binding signal was 6.87 log2 normalized intensity.
“ACCGGCAGAGAGAAGCCACTGCGACCTTTGGCCTAGGGAGATTAGAGTATCGGTCGA” was tested, and the binding signal was 4.92 log2 normalized intensity.
With “TAAGATTCTGGTCAAAGGTCAATGAAGCTCGCCTAGGGAGATTAGAGTATCGGTCGA” the binding signal was 5.93 log2 normalized intensity.
In the case of “TCCACAGTCAAGGCCAAAGGTTAAAAATAAGCCTAGGGAGATTAGAGTATCGGTCGA”, the binding signal is reported as 3.7 log2 normalized intensity.
Sequence “CTGTGCTTTGTTTACTTAACCTTTGATCATGCCTAGGGAGATTAGAGTATCGGTCGA” has a binding signal of 7.05 log2 normalized intensity.
Sequence “TTCTGCCTTATCAGCGGCCCTGTGCTGCCCGCCTAGGGAGATTAGAGTATCGGTCGA” has a binding signal of 0.0914 log2 normalized intensity.
“TCCCTCATTAGTAACTCCAGAGATAAGATAGCCTAGGGAGATTAGAGTATCGGTCGA” gave a binding signal of 0.0683 log2 normalized intensity.
Work on “GCAGTGGGACAAAGGTCACAGGAAAGGGACGCCTAGGGAGATTAGAGTATCGGTCGA” yielded a binding signal of 4.13 log2 normalized intensity.
In the case of “GTCAGAGTGCTGCATGCAAAAAGGCTGACCGCCTAGGGAGATTAGAGTATCGGTCGA”, the binding signal is reported as 1.41 log2 normalized intensity.
Sequence “CTTGGGGTCAAAGTACATCCCCTAAAACATGCCTAGGGAGATTAGAGTATCGGTCGA” has a binding signal of 5.71 log2 normalized intensity.
For “AGAAATGTTATCTCAGTAGACTAACGTATGGCCTAGGGAGATTAGAGTATCGGTCGA”, the binding signal was 0.476 log2 normalized intensity.
“GAGACTTTGGACTTTGGACTTGGGACTTTCGCCTAGGGAGATTAGAGTATCGGTCGA” gave a binding signal of 9.27 log2 normalized intensity.
“TATCAGCTCTCCGTGGACTTTGCCCCCTACGCCTAGGGAGATTAGAGTATCGGTCGA” showed a binding signal of 11.1 log2 normalized intensity.
With “ATATGAAAGAGCCATGGACTGCTGACCTTTGCCTAGGGAGATTAGAGTATCGGTCGA” the binding signal was 6.32 log2 normalized intensity.
“GACTGTCTTAGGAAAGAACAGGTCAAAGGTGCCTAGGGAGATTAGAGTATCGGTCGA” showed a binding signal of 3.91 log2 normalized intensity.
In the case of “CTCGGCATCATGCCCTTTGGCCCCCAGAGCGCCTAGGGAGATTAGAGTATCGGTCGA”, the binding signal is reported as 6.14 log2 normalized intensity.
